Assay [1] deals with Cytochrome P450 2D6 (Homo sapiens) (UniProt P10635). The assay can be described thus: Cytochrome P450 Family 2 Subfamily D Member 6 (CYP2D6) small molecule antagonists: luciferase reporter qHTS assay (AID 1671196). Further: nearly all actives have a fitted effect of over 50% in size. On activity change, negative = inhibition: series mostly up to about 120 µM. The gist of the method:
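Quantitative HTS of Tox21 chemicals against CYP2D6 using a luminescent proluciferin substrate. After NADPH addition, 1 h room-temperature reaction; luminescence recorded 20 min post detection reagent.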
A general note: A reporter such as luciferase makes a cellular process visible.

In assay [2] the target is Cytochrome P450 2C19 (Homo sapiens) (UniProt P33261). The assay can be described thus: Cytochrome P450 Family 2 Subfamily C Member 19 (CYP2C19) small molecule antagonists: luciferase reporter qHTS assay (AID 1671197). Further: nearly all actives have a fitted effect of over 65% in size. On activity change, negative = inhibition: series mostly up to about 120 µM. The procedure, abridged:
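P450-Glo CYP2C19 screening system; proluciferin substrate; DMSO compound stocks; 10 min RT preincubation; NADPH regeneration, 1 h at 37C; luciferin detection reagent, 20 min RT; luminescence as RLU.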

Assay [3] has as its target Cytochrome P450 2C9 (Homo sapiens) (UniProt P11712). The assay can be described thus: Cytochrome P450 Family 2 Subfamily C Member 9 (CYP2C9) small molecule antagonists: luciferase reporter qHTS assay (AID 1671198). Further: nearly all actives have a fitted effect of over 50% in size. On activity change, negative = inhibition: series mostly up to about 120 µM. The procedure, abridged:
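P450-Glo proluciferin substrate with CYP2C9 enzyme; 10 min RT preincubation, then NADPH regeneration 1 h at 37C; luciferin detection reagent 20 min RT, luminescence in relative luminescence units.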

Assay [4] concerns the target Cytochrome P450 1A2 (Homo sapiens) (UniProt P05177). Put plainly: Cytochrome P450 Family 1 Subfamily A Member 2 (CYP1A2) small molecule antagonists: luciferase reporter qHTS assay (AID 1671199). Further: nearly all actives have a fitted effect of over 50% in size. On activity change, negative = inhibition: series mostly up to about 120 µM. The procedure, abridged:
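Quantitative high-throughput format using the P450-Glo CYP1A2 system. Reaction initiated by NADPH regeneration solution, 1 h at room temperature, then stopped with detection reagent; luminescence measured 20 min later.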

Assay [5] deals with Voltage-gated inwardly rectifying potassium channel KCNH2 (Homo sapiens) (UniProt Q12809). Put plainly: Human Ether-a-go-go-Related Gene (hERG) channel small molecule antagonists: fluorescence cell-based qHTS assay (AID 1671200). Further: nearly all actives have a fitted effect of over 50% in size.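 On activity change, negative = inhibition: hERG-expressing U2OS cells given a thallium stimulus after FluxOR II dye loading; series mostly up to about 77 µM.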 The procedure, abridged:
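Thallium served as the potassium surrogate; its influx into dye-loaded U2OS cells carrying the channel was measured by fluorescence over 2 min.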

For assay [6], the target named is Cytochrome P450 3A4 (Homo sapiens) (UniProt P08684). The assay can be described thus: Cytochrome P450 Family 3 Subfamily A Member 4 (CYP3A4) small molecule antagonists: luciferase reporter qHTS assay (AID 1671201). Further: nearly all actives have a fitted effect of over 50% in size. On activity change, negative = inhibition: series mostly up to about 120 µM. The gist of the method: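 Relative luminescence units after 20 min with luciferin detection reagent served as read-out. Beforehand, CYP3A4 turned over a proluciferin substrate for 1 h at room temperature with NADPH regeneration, following 10 min compound preincubation.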

SMILES strings stand for the structures. Results filed as inconclusive are left out. A number with no mark means an inactive call. Active and inactive are the calls of the source. The call rests on the fitted dose curve; in most records, active means well fitted curve in the direction sought with a large enough effect in the repeat runs; inconclusive means weak or mixed curves; inactive means no such curve, though single readings can be large; an effect the other way counts as inactive or inconclusive.
On the % scale 0 is the no-effect control and ±100 the full control effect; potency means the concentration at half of the fitted maximal effect.

Sequence of Cytochrome P450 2C19 (Homo sapiens) (P33261 whole entry, looked up): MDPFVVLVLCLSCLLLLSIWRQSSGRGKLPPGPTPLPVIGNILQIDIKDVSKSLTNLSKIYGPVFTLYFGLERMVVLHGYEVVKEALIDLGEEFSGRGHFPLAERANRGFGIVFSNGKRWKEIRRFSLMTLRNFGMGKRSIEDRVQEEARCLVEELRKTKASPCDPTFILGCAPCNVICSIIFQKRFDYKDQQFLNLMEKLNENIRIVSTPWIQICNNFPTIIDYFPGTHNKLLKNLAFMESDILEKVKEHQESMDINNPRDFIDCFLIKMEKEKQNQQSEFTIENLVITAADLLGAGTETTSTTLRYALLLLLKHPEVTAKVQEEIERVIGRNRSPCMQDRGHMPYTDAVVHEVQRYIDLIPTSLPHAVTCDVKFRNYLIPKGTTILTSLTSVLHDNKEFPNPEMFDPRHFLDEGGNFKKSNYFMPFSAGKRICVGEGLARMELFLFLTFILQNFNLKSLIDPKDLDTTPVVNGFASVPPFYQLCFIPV
Sequence of Cytochrome P450 2D6 (Homo sapiens) (P10635 whole entry, looked up): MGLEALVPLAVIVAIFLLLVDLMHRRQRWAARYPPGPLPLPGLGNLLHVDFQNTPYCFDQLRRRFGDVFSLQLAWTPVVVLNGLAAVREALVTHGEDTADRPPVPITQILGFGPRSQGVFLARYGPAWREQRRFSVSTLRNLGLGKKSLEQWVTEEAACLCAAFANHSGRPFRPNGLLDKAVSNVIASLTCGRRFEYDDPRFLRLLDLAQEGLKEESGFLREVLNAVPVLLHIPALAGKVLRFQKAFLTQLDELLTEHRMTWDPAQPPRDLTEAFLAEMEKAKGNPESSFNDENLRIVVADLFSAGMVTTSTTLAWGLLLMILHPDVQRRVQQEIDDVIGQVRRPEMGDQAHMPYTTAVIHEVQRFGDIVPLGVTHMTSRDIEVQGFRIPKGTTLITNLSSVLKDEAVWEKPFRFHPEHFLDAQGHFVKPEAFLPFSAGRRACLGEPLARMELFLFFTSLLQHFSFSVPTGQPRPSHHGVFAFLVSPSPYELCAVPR
Sequence of Cytochrome P450 1A2 (Homo sapiens) (P05177 whole entry, looked up): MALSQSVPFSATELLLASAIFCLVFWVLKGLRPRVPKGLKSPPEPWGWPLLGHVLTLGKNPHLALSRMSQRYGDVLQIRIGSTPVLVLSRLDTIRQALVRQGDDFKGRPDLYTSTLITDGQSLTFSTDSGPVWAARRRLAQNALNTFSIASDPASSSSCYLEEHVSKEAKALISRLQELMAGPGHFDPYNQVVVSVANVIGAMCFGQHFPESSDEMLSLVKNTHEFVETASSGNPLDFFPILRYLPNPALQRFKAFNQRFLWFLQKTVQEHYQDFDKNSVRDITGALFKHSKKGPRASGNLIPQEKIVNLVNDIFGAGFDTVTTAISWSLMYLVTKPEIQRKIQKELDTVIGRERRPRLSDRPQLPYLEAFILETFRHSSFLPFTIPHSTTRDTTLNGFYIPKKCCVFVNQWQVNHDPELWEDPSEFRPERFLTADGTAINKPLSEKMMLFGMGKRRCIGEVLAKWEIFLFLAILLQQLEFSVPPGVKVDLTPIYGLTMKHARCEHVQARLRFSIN
Sequence of Cytochrome P450 3A4 (Homo sapiens) (P08684 whole entry, looked up): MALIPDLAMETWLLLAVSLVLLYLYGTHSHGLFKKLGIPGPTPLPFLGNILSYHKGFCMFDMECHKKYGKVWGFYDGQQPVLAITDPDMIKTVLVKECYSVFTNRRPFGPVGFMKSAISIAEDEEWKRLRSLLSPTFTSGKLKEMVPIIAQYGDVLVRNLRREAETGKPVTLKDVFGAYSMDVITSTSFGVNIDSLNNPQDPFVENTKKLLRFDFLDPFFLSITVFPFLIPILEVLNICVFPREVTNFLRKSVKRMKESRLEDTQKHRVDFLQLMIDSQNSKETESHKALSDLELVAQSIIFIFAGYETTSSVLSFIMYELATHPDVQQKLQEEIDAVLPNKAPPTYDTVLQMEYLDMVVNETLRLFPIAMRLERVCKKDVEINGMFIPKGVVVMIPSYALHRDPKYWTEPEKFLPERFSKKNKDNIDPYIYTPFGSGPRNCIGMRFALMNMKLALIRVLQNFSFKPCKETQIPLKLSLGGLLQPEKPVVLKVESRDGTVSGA
Sequence of Cytochrome P450 2C9 (Homo sapiens) (P11712 whole entry, looked up): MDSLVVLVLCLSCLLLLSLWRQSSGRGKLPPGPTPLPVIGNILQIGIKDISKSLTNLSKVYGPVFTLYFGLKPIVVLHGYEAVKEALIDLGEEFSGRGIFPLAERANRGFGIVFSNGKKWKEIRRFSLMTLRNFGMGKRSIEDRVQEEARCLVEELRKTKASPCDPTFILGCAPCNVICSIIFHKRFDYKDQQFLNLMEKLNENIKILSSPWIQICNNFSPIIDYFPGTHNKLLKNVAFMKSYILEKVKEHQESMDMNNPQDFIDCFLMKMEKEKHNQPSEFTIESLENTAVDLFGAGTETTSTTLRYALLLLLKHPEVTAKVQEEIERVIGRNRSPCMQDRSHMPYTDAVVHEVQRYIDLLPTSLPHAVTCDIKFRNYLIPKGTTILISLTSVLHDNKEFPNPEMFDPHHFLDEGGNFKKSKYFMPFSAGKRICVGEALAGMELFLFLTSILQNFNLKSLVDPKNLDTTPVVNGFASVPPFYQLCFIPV
Sequence of Voltage-gated inwardly rectifying potassium channel KCNH2 (Homo sapiens) (Q12809 whole entry, looked up): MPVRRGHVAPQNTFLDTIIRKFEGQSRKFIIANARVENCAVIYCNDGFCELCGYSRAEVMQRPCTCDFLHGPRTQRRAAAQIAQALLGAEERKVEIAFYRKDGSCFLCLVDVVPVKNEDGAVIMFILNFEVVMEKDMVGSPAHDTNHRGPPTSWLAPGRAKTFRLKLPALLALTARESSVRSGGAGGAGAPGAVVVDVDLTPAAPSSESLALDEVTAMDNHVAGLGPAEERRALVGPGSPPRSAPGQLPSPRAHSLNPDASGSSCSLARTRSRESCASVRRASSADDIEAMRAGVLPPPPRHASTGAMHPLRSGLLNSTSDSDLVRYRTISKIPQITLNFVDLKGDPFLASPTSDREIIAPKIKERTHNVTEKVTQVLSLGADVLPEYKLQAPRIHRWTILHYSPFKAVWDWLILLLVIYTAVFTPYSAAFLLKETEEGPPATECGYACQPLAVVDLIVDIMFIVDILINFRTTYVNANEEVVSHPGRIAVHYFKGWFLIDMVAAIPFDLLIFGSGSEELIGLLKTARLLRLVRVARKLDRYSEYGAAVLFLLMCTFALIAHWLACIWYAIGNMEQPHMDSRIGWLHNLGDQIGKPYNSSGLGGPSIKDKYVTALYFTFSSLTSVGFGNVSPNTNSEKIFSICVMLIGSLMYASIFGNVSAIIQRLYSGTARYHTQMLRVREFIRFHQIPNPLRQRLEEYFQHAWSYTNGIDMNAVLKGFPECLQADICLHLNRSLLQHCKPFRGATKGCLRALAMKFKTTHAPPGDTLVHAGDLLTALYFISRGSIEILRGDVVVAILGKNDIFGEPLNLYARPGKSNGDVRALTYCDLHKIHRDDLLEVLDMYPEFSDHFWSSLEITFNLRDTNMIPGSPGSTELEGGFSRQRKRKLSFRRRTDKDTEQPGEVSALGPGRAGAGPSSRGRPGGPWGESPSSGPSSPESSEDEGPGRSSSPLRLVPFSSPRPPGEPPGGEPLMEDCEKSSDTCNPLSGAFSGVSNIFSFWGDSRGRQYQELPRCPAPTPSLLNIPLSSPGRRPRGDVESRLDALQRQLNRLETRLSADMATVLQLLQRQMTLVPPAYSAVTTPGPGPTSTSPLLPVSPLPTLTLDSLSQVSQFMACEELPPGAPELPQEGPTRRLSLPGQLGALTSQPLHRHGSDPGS

Turning to `COc1ccc(NC(C)=O)cc1`, the Potency in assay [1] was 41 µM (active); in assay [4] it was 36.5 µM (active). The Potency result in assay [2], in assay [3], in assay [5] and in assay [6] was “inactive” throughout.
In the case of `C[C@H]1O[C@@H](n2cc(F)c(=O)[nH]c2=O)[C@H](O)[C@@H]1O`, the Potency result in assay [1], in assay [2], in assay [3], in assay [4] and in assay [6] was “inactive” each time.
For `CC12CCC(CC1=O)C2(C)C` (stereo not given), the Potency result in assay [1], in assay [2], in assay [3], in assay [4] and in assay [6] was “inactive” in each case.
Consider `CC(C)CCCC(C)NCCC(C)C` (stereo not given), for which the Potency in assay [1] was 1.23 µM (active). For the same molecule, the Potency result in assay [2], in assay [3], in assay [4] and in assay [6] was “inactive” each time.
Consider `CC(=O)c1ccc(C)cc1`, for which the Potency entry in assay [1], in assay [2], in assay [3], in assay [4], in assay [5] and in assay [6] was “inactive” throughout.
Consider `CC(C)c1cccc(O)c1`, for which the Potency result in assay [1], in assay [2], in assay [3], in assay [5] and in assay [6] was “inactive” throughout.
As for `NC(=O)c1c(Cl)cccc1Cl`, the figures for the Potency in assay [1], in assay [2] and in assay [6] were 31.7 µM (active), 20 µM (active) and 31.7 µM (active), respectively. Further, the Potency entry in assay [3] and in assay [5] was “inactive” throughout.
In the case of `C=CCn1c(=O)n([C@@H]2O[C@H](CO)[C@@H](O)[C@H]2O)c2nc(N)[nH]c(=O)c21`, the Potency result in assay [1], in assay [2], in assay [3], in assay [5] and in assay [6] was “inactive” in each case.
Turning to `C#CC(O)CCCCC` (stereo not given), the Potency result in assay [1], in assay [3], in assay [5] and in assay [6] was “inactive” each time. For the same molecule, in assay [2], the Potency was 80.3 µM (active).
`Cc1ccccc1C(=O)O`: the Potency entry in assay [1], in assay [2], in assay [4], in assay [5] and in assay [6] was “inactive” in each case.
For the molecule `C=C(C)C(=O)NCCCN(C)C`, the Potency result in assay [1], in assay [2], in assay [3] and in assay [6] was “inactive” throughout.
Consider `CO[Si](OC)(OC)OC`, for which the Potency result in assay [1], in assay [2], in assay [5] and in assay [6] was “inactive” throughout. In assay [4], the Potency is 31 µM (active).
In the case of `O=C1OC(=O)c2cc([N+](=O)[O-])ccc21`, the Potency in assay [1] was 35.5 µM (active). Further, the Potency entry in assay [2], in assay [3], in assay [5] and in assay [6] was “inactive” each time.
Consider `CCCc1ccc(N)cc1`, for which the Potency result in assay [1] and in assay [5] was “inactive” each time. For the same molecule, the Potency in assay [2] and in assay [4] was 35.6 µM (active) throughout.
For the molecule `c1cc(CN2CCCCC2)cc(OCCCNc2nc3ccccc3s2)c1`, the Potency in assay [1] is 3.89 µM (active); in assay [5], 8.49 µM (active). Also, the Potency result in assay [2] and in assay [4] was “inactive” throughout.
In the case of `CCCCCCCCCCCl`, the Potency entry in assay [1], in assay [2], in assay [5] and in assay [6] was “inactive” in each case. Further, the Potency in assay [4] is 32.2 µM (active).
On to `CCCCCCOC(=O)c1ccccc1O`, for which the Potency result in assay [1], in assay [2], in assay [3] and in assay [6] was “inactive” throughout.
As to `CC(C)c1cccc(C(C)C)c1N`, the Potency entry in assay [1], in assay [2], in assay [5] and in assay [6] was “inactive” throughout. The Potency in assay [4] was 20 µM (active).
As to `CC(C)(C)N(CCO)CCO`, the Potency entry in assay [1], in assay [2], in assay [3], in assay [5] and in assay [6] was “inactive” throughout.
`C=C(C)C(=O)OCCCCCCCCCCCCCCCCCC`: the activity change, negative = inhibition is 2.34% [at 23.6 µM] in assay [1], -16.6% [at 23.6 µM] in assay [2], -0.193% [at 15.8 µM] in assay [5] and 2.34% [at 23.6 µM] in assay [6]. Moreover, the Potency entry in assay [4] is “inactive”.
For the molecule `CSc1ccc(C=O)cc1`, the Potency result in assay [1], in assay [2], in assay [3], in assay [5] and in assay [6] was “inactive” in each case.
In the case of `CC1=CCC2C(C1)C2(C)C` (stereo not given), the Potency result in assay [1] and in assay [5] was “inactive” in each case. Moreover, the values for the Potency in assay [2], in assay [3] and in assay [6] were 39.9 µM (active), 63.3 µM (active) and 15.9 µM (active), respectively.
For the molecule `CCC(C)OC(=O)N1CCCCC1CCO` (stereo not given), the Potency entry in assay [1], in assay [5] and in assay [6] was “inactive” throughout. In addition, the Potency is 35.6 µM (active) in assay [2] and 79.6 µM (active) in assay [3].
On to `CN(C)CCOC(c1ccc(Cl)cc1)c1ccccn1` (stereo not given), for which the Potency in assay [1] was 13.8 µM (active). In addition, the Potency entry in assay [2], in assay [3] and in assay [5] was “inactive” in each case.
On to `CCCCc1ccc2cccc(S(=O)(=O)O)c2c1`, for which the Potency result in assay [1], in assay [2], in assay [5] and in assay [6] was “inactive” throughout. Besides, the Potency in assay [3] was 37.3 µM (active).
Regarding `CCCC(=O)O[C@]1(C(=O)CCl)[C@@H](C)C[C@H]2[C@@H]3CCC4=CC(=O)C=C[C@]4(C)[C@@]3(F)C(=O)C[C@@]21C`, the Potency in assay [1] is 11 µM (active); in assay [2] it was 7.76 µM (active). In addition, the Potency result in assay [4] was “inactive”.
For `CCCCCCCCCCCCCCCCCCOCC(O)CO` (stereo not given), the Potency result in assay [1], in assay [2], in assay [3], in assay [5] and in assay [6] was “inactive” in each case.
In the case of `O=[N+]([O-])c1ccc(Oc2ccc([N+](=O)[O-])cc2)cc1`, the Potency entry in assay [1], in assay [4] and in assay [6] was “inactive” in each case. Further, the Potency was 1.82 µM (active) in assay [2] and 39.8 µM (active) in assay [5].
In the case of `OCCCCCCO`, the Potency in assay [1] was 36 µM (active); in assay [2], 12.8 µM (active); in assay [4], 40.4 µM (active). Also, the Potency result in assay [5] was “inactive”.
For `NC1CCN(c2cccc(Cl)n2)CC1`, the Potency in assay [1] was 1.23 µM (active). Besides, the Potency result in assay [2], in assay [3], in assay [5] and in assay [6] was “inactive” in each case.
Consider `C#CC(O)C(CC)CCCC` (stereo not given), for which the Potency entry in assay [1], in assay [4] and in assay [5] was “inactive” throughout. For the same molecule, in assay [2], the Potency is 71 µM (active).
`Nc1ccc2cc(S(=O)(=O)O)ccc2c1`: the figures for the Potency in assay [1], in assay [2] and in assay [3] were 39.9 µM (active), 39.9 µM (active) and 50.2 µM (active), respectively. Also, the Potency entry in assay [5] and in assay [6] was “inactive” in each case.
On to `COc1cc(O)cc(O)c1`, for which the Potency result in assay [1], in assay [3] and in assay [5] was “inactive” throughout. Further, the Potency in assay [2] is 30.9 µM (active).
On to `CC(C)c1ccc2oc3nc(N)c(C(=O)O)cc3c(=O)c2c1`, for which the values for the Potency in assay [1], in assay [2] and in assay [4] were 15.5 µM (active), 15.5 µM (active) and 17.4 µM (active), respectively.
In the case of `CC/C=C\CCCCO`, the Potency entry in assay [1], in assay [2], in assay [4], in assay [5] and in assay [6] was “inactive” in each case.

(Values after PubChem BioAssay (Tox21).)
